Measured values from PubChem BioAssay AID526 (National Center for Advancing Translational Sciences (NCATS), 2006).
Among all 67,000 compounds or so, fewer than 10 were called active. Calls follow the shape of the dose curve; as a rule, active = well fitted activation curve with a large enough effect (not every such curve was filed as active); inconclusive = small, poorly fitted or top-dose-only effect, or another doubt; inactive = no such curve, though single readings can be large or run the other way. Not all results are given here.

assay: Ubiquitin-GFP Assay; details: Ubiquitin-GFP reporter cells, proteasome inhibition, GFP fluorescence, untreated = 0%, 10 µM MG-132 = 100%; series mostly up to 45.9 µM
From the text: NIH Chemical Genomics Center [NCGC]
NIH Molecular Libraries Screening Centers Network [MLSCN]
The ubiquitin-proteasome pathway is present within all eukaryotic cells and plays roles in normal cellular functions and disease-related dysfunction. Proteins are tagged with a poly-ubiquitin chain that targets them for the proteasome, a multimeric protease, that degrades the protein into peptides and free ubiquitin. The proteasome has a key role in regulating cell cycle and growth and is known to control the levels of cyclins and CDK inhibitors as well as tumor suppressor proteins. Additionally, the activation of NF- B is controlled by ubiquitin-labeling and degradation of the inhibitory protein I B . […] With this in mind, proteasome inhibitors such as MG-132 and PS-341 have been used to inhibit tumor cell growth.
A cellular assay for ubiquitin-proteasome function was used to find chemical probes of this pathway. The assay used an ubiquitin-GFP construct expressed in U2OS cells (BioImage). Under basal conditions little GFP can be detected as it is degraded by the proteasome. However, treatment of the cells with a proteasome inhibitor such as MG-132 results in a rise in GFP levels that can be detected in as little as four hours. We used the Acumen-Explorer laser plate cytometer having a 488 nm laser as an excitation light source to detect the GFP. Compounds were screened in 1536-well plates using qHTS with a concentration-titration series range that varied from 46 uM to 2.9 nM.
NCGC Assay Protocol Summary:
Cells (U20S ps 2042) expressing ubiquitin (G76V-GFP) were maintained in DMEM with Glutamax-1 and high glucose, 10% FBS, 1% (v/v) penicillin-streptomycin, 0.5 mg/mL Geneticin (G418). The cells were seeded in 1536-well plates using a solenoid-based dispenser at 700 cells/5ul in DMEM medium with Glutamax-1 and high glucose containing 0.5% FBS, w/o phenol red, 25 mM HEPES. The plates were incubated at 37 °C/5% CO2 overnight. Then 23 nl of MG-132 in DMSO was added to the control wells at a final concentration of 10 uM. Next, 23 nL of library compounds in DMSO were added to the sample wells. The plates were incubated for 4 hrs at 37 °C/5% CO2. Following this incubation the plates were read on the Acumen using a cell object definition of 15 to 100 um in width and depth and a window of Total Intensity of between 77,200 and 2,720,000 FLU to enumerate GFP-expressing cells.
The %Activity was determined from the basal and MG-132 treated control wells. %Activity was determined by normalizing to the difference in signal between basal cells (0% Activity) and cells incubated with 10 uM of the proteasome inhibitor MG-132 (100% Activity). Concentration-response curves were fitted to the signals arising from the GFP fluorescence.
Assay Protocol Summary Table
Sequence Parameter Value Description
2. Time O/N 37C incubation
4. Compound 23 nL Libraries (46 uM to 2.9 nM)
5. Time 4 hr 37C incubation
6. Detector Acumen Total Intensity, GFP fluorescence (488 ex/515 em)
Keywords: NIH Roadmap, MLSCN, MLI, MLSMR, BioImage, proteasome, ubiquitin-GFP, qHTS, NCGC

Activation (GFP accumulation), inactive:
Cc1cc(C(=O)O)c(S(C)(=O)=O)s1, CCn1nnc(NC(=O)c2cc(Cl)c(OC)c(Cl)c2)n1, CCC(c1nnnn1C1CCCC1)N(Cc1cccs1)Cc1cc2cccc(C)c2[nH]c1=O (stereo unspecified), Cc1ccccc1CSc1nnc(-c2ccccn2)n1N, Cn1c(=O)c(CCc2ccccc2)nc2cnc(Nc3ccccc3)nc21, COc1ccccc1CN1CC2(CCN(S(=O)(=O)c3ccccc3)CC2)C1, CC(C)(O/N=C(\C(=O)N[C@@H]1C(=O)N2C(C(=O)[O-])=C(C[n+]3ccccc3)CS[C@@H]12)c1csc(N)n1)C(=O)O, CCc1cc(Br)ccc1NC(=O)C1CCCO1 (stereo unspecified), O=C(O)c1c(Br)c(Br)c(Br)c(Br)c1C1c2ccc(O)cc2Oc2cc(O)ccc21 5.65% [at 9.17 µM], CS(=O)(=O)N1CCC2(CC1)CN(c1ccncc1)C2, NCC(=O)[C@@H](O)[C@H](O)[C@H](O)CO 1.45% [at 9.17 µM], O=C(c1ccco1)N1CCC[C@@]2(CCN(c3ccccc3)C2)C1, Cc1ccc(-c2cc(C(F)(F)F)n3nc(C(=O)N4CCCC4)cc3n2)cc1 6.67% [at 9.17 µM], CC(C)CSC[C@@H]1O[C@H](n2cnc3c(N)nccc32)[C@H](O)[C@@H]1O -1.11% [at 9.17 µM], O=C(Nc1nc2ccc(S(=O)(=O)N3CCCC3)cc2s1)C1CCCO1 (stereo unspecified), O=C(Cn1ccc(=O)[nH]c1=O)Nc1ccc(C(=O)O)c(O)c1 -3.58% [at 9.17 µM], CNc1cc(-c2c(C)noc2C)ncn1, CCOC(=O)c1cc(C)sc1NC(=O)C1CCC1, CC(Sc1sc(=S)sc1SC(C)C(=O)O)C(=O)O (stereo unspecified), CCCOc1ccc(-c2nc(N)n[nH]2)cc1, CC(C)NS(=O)(=O)c1ccc(CCC(=O)N2CCOCC2)cc1, CCOC(=O)c1sc(/N=C/Nc2nc(C)c(C(=O)OCC)s2)nc1C, CCCCCCCCCCCC(=O)O[C@H](CC(=O)O)C[N+](C)(C)C, CC(=O)O[C@]1(C(C)=O)CC[C@@H]2[C@@H]3C=C(C)C4=CC(=O)CC[C@@]4(C)[C@H]3CC[C@]21C, CCCSC1=C(C#N)C(c2ccccc2C)C(C(=O)OC)C(=O)N1 (stereo unspecified), Nc1ccc2[nH]cc(CCC(=O)O)c2c1 -1.62% [at 9.17 µM], Cn1c(NC(=O)c2ccc3c(c2)OCO3)cc(=O)n(C)c1=O, N#CCCn1c(=O)c(-c2cc(F)cc(F)c2)nc2cnc(Oc3ccccc3)nc21, CCCCNc1nc(C)nc2c1nc(-c1ccccc1)n2CCCCN(CC)CC, Cc1ccc(N2CCN(S(=O)(=O)c3ccc(F)cc3)CC2)c(C)c1, CN(Cc1ccco1)c1cc(-c2ccccc2C(F)(F)F)ncn1, COCCn1c(=O)c(CCc2ccccc2)nc2cnc(N3CCNCC3)nc21, CCCCN(CCCC)C(=O)CCS(=O)(=O)c1ccc2c(c1)n(C)c(=O)c(=O)n2C, COc1cccc(-c2cc(NCCc3c[nH]c4ccc(OC)cc34)ncn2)c1, Cc1ccccc1N1CCN(S(=O)(=O)C[C@@]23CC[C@H](C[C@H]2NC(=O)[C@@H](N)CCS(C)(=O)=O)C3(C)C)CC1, O=C(C1CCN(S(=O)(=O)c2cnc[nH]2)CC1)N1CCN(Cc2ccc3c(c2)OCO3)CC1, Nc1cc(OC(=O)c2ccccc2Br)nn1S(=O)(=O)c1ccccc1, CN1[C@@H]2CC[C@H]1CC(NC(=O)c1nn(C)c3ccccc13)C2 (stereo partly specified), O=C(/C=N/O)Nc1ccccc1, CCOc1ccccc1-n1c(SCC(=O)N2CCCC2)nnc1-c1ccoc1C, CN1CCN(c2ncncc2-c2ccc(C(=O)N(C)C)cc2)CC1, O=C(c1cc(C(F)(F)F)cc(C(F)(F)F)c1)N1CCC2(CCCN(c3ccccn3)C2)CC1, COC(=O)Nc1nc2ccc(Sc3ccccc3)cc2[nH]1, CCOC(=O)C1CCN(C(=O)COc2cc(C)c(Br)c(C)c2)CC1, COCCn1c(=O)c(C)nc2cnc(N(C)C)nc21, Cc1ccc(S(=O)(=O)c2nc(NCCCn3ccnc3)sc2Cl)cc1, COc1ccccc1-c1cc(NCc2cccs2)ncn1, Cc1c(NC(=O)c2cccnc2)c(=O)n(-c2ccccc2)n1C, COc1cccc(N2C(=O)CC(N3CCN(S(=O)(=O)c4ccccc4)CC3)C2=O)c1 (stereo unspecified), Cc1cc(C(F)(F)F)nn1CC(=O)N1CCCC1, CC(=O)N1CCC2(CCCN(Cc3ccc(C#N)cc3)C2)CC1, CC(NC(=O)c1cc(-c2ccccc2)on1)c1ccccc1 (stereo unspecified), N#CCCn1cnc2ccccc21, O=C(CCN1C(=O)c2ccccc2C1=O)Nc1ccncc1, Clc1ccccc1-c1cc(NCCN2CCOCC2)ncn1, CCCS(=O)(=O)N1CCCC(C(=O)NCc2ccco2)C1 (stereo unspecified), COc1ccc(-c2noc(CN(C)S(=O)(=O)c3ccc(C)cc3)n2)cc1, Cc1nc2cnc(Nc3ccccc3)nc2n(C[C@H]2CCCO2)c1=O, COc1ccccc1CNc1cc(-c2ccccc2CN(C)C)ncn1, CCn1c(=N)c(C(=O)NCCCOC)cc2c(=O)n3cccc(C)c3nc21, Oc1ccc(Cn2cc[nH]c2=S)cc1, O=C(Nc1cccc(F)c1)N1CCC2(CC1)CCN(S(=O)(=O)c1ccccc1)CC2, CCOc1ccc(N=NS(=O)(=O)O)cc1 -2.9% [at 9.17 µM], NC(=S)c1ccc(C(N)=S)o1, COc1ccc(CN2CC(C(=O)NCCN3CCN(c4ccccc4F)CC3)CC2=O)cc1 (stereo unspecified), COC(=O)c1ccc2c(c1)S(=O)(=O)NC(=NCCCN1CCOCC1)S2, CN(C(=O)CN(CCO)CC(=O)N(C)C(C)(C)Cc1ccccc1)C(C)(C)Cc1ccccc1, O=C(O)C1=CCCN(CCON=C(c2ccccc2)c2ccccc2)C1, CCS(=O)(=O)N1CCCC(C(=O)NCCCN(C)Cc2ccccc2)C1 (stereo unspecified), COC(=O)C1(S(=O)(=O)C2(C(=O)OC)CCCC2)CCCC1, CC(C)[C@H](CO)Nc1nc(Nc2cc(N)cc(Cl)c2)c2ncn(C(C)C)c2n1, O=c1cc(-c2ccc(O)c(O)c2)oc2cccc(O)c12, CC(C)NC[C@H](O)c1ccc2ccccc2c1, CCOC(=O)c1sc(NC(=O)CSc2nnc(-c3ccco3)o2)c(C(=O)OCC)c1C, CN1CCN(Cc2nc3c(c(=O)n(C)c(=O)n3C)n2Cc2cccc3ccccc23)CC1, O=C(O)[C@@H](S)[C@H](S)C(=O)O 4.35% [at 9.17 µM], COC(=O)c1ccc(NC(=O)C(C)N2C(=O)c3ccccc3C2=O)cc1 (stereo unspecified), CC(=O)N1CCC2(CC1)CCN(c1ccncc1)CC2, COCCn1c(=O)c(-c2ccc(OC)cc2)nc2cnc(Oc3cccc(Cl)c3)nc21, Cc1cccc(OCc2nnc(SCn3nnc4ccccc4c3=O)o2)c1, Fc1cccc(/C=N\N=C/c2cccc(F)c2)c1, COc1ccc(CNc2ncnc3ccc(-c4cccnc4)cc23)c(OC)c1, CC(C)(C)Nc1c(N)c(=O)oc2ccccc12 -4.55% [at 9.17 µM], COc1ccccc1N1CCN(C[C@@H]2CN3C(=O)N(C)c4ccccc4C3=N2)CC1, CC[C@]1(C)CC(=O)NC1=O, Cc1cc(=O)[nH]c(SCc2cc(Cl)ccc2OC(F)F)n1, COc1ccc(NC(C)=O)cc1NC(=O)CN1CCN(C2c3ccccc3-c3ccccc32)CC1, COCC(=O)Nc1nnc(COc2ccccc2)s1, O=C(O)Cc1ccc(-c2ccccc2)cc1, CCCS(=O)(=O)N1CCN(C(=O)c2cccs2)CC1, CC1=C(C(=O)OC2CCCCC2)C(c2cccnc2)n2ncnc2N1 (stereo unspecified), C1=C(N2CCOCC2)/C(=C/c2nc3ccccc3[nH]2)CC1 -10.8% [at 9.17 µM], O=C(CSc1nnc(-c2cccnc2)n1Cc1ccco1)c1ccc(Cl)cc1, CC(C)(CSc1nncn1/N=C/c1ccco1)NS(=O)(=O)c1ccc(Cl)cc1, CCC(c1nnnn1Cc1ccco1)N(CCc1ccccc1)Cc1cc2cccc(C)c2[nH]c1=O (stereo unspecified), CC(C(=O)O)N1C(=O)c2cccc3cccc1c23 (stereo unspecified), CC[N+](C)(CC)CCC[n+]1c(-c2ccccc2)c2cc(N)ccc2c2ccc(N)cc21, CC1(C)S[C@@H]2[C@@H](NC(=O)[C@@H](N)c3ccccc3)C(=O)N2[C@H]1C(=O)O, Cc1ccc(CNC(=O)C2CC(=O)N(C3CCCCCCC3)C2)cc1 (stereo unspecified), COc1ccccc1-n1nnnc1S(=O)(=O)Cc1ccc(Cl)cc1, Cc1nc(N2CCN(c3ncccn3)CC2)c2oc3ccccc3c2n1, CSc1ccc(S(=O)(=O)Nc2cccc(F)c2)cc1, O=C(NCc1cccs1)C1CCN(S(=O)(=O)c2ccc3c(c2)OCCO3)CC1, O=S(=O)(O)c1ccc(O)c2ncccc12.O=S(=O)(O)c1ccc(O)c2ncccc12.[Zn] 2.9% [at 9.17 µM], CN(C)c1ccc(CNC23CN4CN(CN(C4)C2)C3)cc1, CCCn1c(C(O)c2cc(OC)ccc2OC)nc2ccccc21 (stereo unspecified)
